# Laboratory results reported in article PMC7862700, “An all-to-all approach to the identification of sequence-specific readers for epigenetic DNA modifications on cytosine”.
# Experiments:
# Assay in all cases: DAPPL (digital affinity profiling via proximity ligation, sequencing); 10 mM Tris-HCl pH 7.5, 50 mM NaCl, 1 mM DTT, 4% glycerol, room temperature, 30 min; GST-TFs on glutathione beads, 16-mer random dsDNA library, 0.1% formaldehyde crosslink after washing; high values mean tight binding
# [1] = target: T1, FLI1 (Homo sapiens, UniProt Q01543 1-452); settings: protein: recombinant; tags: N-terminal GST; dsDNA, one strand shown
# T1 sequence: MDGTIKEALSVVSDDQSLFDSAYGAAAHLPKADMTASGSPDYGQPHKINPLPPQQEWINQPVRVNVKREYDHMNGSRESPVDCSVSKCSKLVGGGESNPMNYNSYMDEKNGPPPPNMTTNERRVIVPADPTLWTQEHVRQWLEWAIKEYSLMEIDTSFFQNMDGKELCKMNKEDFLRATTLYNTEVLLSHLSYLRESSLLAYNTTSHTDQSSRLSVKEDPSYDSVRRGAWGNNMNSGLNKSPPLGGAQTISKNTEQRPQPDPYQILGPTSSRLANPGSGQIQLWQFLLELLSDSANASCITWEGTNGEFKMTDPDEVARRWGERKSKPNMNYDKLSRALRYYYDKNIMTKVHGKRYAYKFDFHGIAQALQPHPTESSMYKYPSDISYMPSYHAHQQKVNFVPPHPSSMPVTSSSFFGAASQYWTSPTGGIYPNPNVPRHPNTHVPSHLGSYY
# How it was run: (§1)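 Binding signal is defined as a hexamer's read frequency for one factor over its frequency for the tag-only sample. To obtain reads, GST-fused human transcription factors were expressed in yeast, captured on glutathione beads, barcoded with DNA and pooled with that sample. Pools met 200 nmole of a 16-mer random double-stranded DNA library in Tris/NaCl/DTT/glycerol buffer for 30 min at room temperature before washing, 0.1% formaldehyde crosslinking, proximity ligation (BsaI/T4 ligase, 1 h, 37 °C), PCR and Illumina NextSeq500 sequencing.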
# [2] = target: T2, ELK1 (Homo sapiens, UniProt P19419 1-428); settings: protein: recombinant; tags: N-terminal GST; dsDNA, one strand shown
# T2 sequence: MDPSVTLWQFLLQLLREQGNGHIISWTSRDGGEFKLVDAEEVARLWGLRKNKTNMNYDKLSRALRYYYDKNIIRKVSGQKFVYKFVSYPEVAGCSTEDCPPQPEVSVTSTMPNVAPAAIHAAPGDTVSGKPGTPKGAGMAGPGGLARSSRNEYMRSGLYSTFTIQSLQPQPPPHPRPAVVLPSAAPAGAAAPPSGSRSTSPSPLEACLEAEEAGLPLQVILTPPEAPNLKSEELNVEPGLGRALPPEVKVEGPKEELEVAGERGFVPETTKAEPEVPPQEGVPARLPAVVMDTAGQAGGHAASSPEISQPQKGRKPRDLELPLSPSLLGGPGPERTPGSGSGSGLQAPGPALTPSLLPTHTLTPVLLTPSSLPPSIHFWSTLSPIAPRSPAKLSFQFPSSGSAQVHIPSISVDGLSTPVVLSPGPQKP
# How it was run: as §1
# [3] = target: T3, GABPA (Homo sapiens, UniProt Q06546 1-454); settings: protein: recombinant; tags: N-terminal GST; dsDNA, one strand shown
# T3 sequence: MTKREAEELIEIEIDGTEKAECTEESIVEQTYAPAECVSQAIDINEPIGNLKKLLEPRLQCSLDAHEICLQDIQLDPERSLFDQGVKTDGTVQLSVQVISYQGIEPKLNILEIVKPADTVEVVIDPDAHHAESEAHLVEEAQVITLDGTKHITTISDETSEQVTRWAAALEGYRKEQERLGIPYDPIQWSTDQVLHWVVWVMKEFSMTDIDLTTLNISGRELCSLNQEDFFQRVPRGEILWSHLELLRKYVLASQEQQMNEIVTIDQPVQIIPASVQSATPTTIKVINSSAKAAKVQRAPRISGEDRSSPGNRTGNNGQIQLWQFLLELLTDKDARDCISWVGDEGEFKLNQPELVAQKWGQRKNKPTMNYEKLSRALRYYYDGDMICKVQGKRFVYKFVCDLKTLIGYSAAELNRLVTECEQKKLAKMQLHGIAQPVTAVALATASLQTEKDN
# How it was run: as §1
# [4] = target: T4, ERG (Homo sapiens, UniProt P11308 1-479); settings: protein: recombinant; tags: N-terminal GST; dsDNA, one strand shown
# T4 sequence: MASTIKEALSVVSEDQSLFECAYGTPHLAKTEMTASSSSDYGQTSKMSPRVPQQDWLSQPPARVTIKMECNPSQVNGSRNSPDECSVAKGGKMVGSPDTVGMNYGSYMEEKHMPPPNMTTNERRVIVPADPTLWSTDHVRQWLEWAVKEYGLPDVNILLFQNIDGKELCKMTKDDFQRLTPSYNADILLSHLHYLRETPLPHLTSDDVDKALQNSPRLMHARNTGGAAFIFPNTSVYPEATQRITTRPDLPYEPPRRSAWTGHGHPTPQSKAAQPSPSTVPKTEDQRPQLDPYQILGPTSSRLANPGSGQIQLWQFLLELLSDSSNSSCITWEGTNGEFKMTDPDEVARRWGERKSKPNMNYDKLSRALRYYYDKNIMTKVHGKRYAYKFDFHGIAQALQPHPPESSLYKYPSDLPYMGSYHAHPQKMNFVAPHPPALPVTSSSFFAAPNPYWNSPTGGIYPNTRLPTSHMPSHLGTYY
# How it was run: as §1
# [5] = target: ELF1 (Homo sapiens, UniProt P32519 1-619); settings: protein: recombinant; tags: N-terminal GST; dsDNA, one strand shown
# Sequence of ELF1 (P32519 whole entry): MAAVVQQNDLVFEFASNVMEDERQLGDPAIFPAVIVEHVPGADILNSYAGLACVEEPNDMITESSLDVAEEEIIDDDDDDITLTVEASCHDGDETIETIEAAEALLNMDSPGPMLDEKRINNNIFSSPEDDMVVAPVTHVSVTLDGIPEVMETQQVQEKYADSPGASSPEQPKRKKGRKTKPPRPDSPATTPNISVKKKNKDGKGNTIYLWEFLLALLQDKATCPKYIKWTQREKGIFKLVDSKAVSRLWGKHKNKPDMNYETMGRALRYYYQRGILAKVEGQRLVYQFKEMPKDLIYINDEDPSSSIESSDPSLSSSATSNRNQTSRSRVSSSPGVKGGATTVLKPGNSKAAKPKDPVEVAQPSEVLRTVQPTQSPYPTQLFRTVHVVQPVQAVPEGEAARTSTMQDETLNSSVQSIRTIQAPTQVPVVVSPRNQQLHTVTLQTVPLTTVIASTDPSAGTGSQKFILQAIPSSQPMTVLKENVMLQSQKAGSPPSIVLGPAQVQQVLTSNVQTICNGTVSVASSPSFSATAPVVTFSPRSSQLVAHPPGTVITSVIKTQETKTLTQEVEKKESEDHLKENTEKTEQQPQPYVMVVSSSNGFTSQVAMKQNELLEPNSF
# How it was run: as §1
# [6] = target: T5, EHF (Homo sapiens, UniProt Q9NZC4 1-300); settings: protein: recombinant; tags: N-terminal GST; dsDNA, one strand shown
# T5 sequence: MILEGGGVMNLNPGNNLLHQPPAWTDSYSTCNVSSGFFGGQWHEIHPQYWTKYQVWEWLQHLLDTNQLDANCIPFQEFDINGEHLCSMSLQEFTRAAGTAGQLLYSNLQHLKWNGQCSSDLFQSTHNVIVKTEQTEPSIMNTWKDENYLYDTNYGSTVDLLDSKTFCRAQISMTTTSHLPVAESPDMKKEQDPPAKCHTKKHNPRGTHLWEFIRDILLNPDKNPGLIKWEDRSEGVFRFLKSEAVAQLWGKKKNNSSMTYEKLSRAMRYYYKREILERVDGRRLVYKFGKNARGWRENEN
# How it was run: as §1
# [7] = target: SPI1 (Homo sapiens, UniProt P17947 1-270); settings: protein: recombinant; tags: N-terminal GST; dsDNA, one strand shown
# How it was run: as §1
# [8] = target: SPIB (Homo sapiens, UniProt Q01892 1-262); settings: protein: recombinant; tags: N-terminal GST; dsDNA, one strand shown
# Sequence of SPIB (Q01892 whole entry): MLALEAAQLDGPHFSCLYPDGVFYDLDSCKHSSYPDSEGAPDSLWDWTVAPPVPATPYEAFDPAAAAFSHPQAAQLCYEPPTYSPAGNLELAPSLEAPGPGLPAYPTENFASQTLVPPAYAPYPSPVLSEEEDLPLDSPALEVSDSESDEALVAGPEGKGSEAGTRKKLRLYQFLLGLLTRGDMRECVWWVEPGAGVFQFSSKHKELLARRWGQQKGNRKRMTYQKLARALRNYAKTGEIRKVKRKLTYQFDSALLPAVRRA
# How it was run: as §1
# [9] = target: T6, ELK3 (Homo sapiens, UniProt P41970 1-407); settings: protein: recombinant; tags: N-terminal GST; dsDNA, one strand shown
# T6 sequence: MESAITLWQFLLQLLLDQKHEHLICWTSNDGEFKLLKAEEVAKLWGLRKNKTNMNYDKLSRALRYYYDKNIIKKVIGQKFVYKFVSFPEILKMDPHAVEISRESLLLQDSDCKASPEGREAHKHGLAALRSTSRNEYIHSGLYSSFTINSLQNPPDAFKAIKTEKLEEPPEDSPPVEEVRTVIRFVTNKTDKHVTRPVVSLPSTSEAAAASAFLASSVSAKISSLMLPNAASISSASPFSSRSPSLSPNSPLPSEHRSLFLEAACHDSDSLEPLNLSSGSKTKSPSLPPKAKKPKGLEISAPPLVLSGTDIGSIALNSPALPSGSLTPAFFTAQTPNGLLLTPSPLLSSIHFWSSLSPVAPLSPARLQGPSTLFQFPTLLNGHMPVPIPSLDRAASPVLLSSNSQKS
# How it was run: as §1
# [10] = target: T7, FEV (Homo sapiens, UniProt Q99581 1-238); settings: protein: recombinant; tags: N-terminal GST; dsDNA, one strand shown
# T7 sequence: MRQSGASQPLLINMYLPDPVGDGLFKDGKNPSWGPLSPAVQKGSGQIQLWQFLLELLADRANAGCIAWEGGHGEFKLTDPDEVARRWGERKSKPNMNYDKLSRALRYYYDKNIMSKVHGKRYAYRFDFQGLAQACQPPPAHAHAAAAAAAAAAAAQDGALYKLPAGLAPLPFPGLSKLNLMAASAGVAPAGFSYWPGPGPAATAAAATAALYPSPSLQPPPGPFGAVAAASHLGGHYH
# How it was run: as §1
# [11] = target: ETV5 (Homo sapiens, UniProt P41161 1-510); settings: protein: recombinant; tags: N-terminal GST; dsDNA, one strand shown
# Sequence of ETV5 (P41161 whole entry): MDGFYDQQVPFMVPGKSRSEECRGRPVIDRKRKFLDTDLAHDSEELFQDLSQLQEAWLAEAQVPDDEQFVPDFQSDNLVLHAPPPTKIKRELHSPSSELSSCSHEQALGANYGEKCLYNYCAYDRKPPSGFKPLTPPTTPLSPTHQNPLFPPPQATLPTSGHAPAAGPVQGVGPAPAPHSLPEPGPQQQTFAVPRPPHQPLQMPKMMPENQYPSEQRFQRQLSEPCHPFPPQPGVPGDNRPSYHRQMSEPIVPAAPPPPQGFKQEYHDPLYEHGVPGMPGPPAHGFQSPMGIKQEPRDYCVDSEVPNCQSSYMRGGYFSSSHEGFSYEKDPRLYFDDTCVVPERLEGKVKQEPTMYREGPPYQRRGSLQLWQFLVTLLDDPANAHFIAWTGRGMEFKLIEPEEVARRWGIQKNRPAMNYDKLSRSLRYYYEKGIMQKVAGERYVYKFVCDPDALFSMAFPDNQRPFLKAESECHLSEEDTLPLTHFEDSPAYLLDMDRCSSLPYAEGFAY
# How it was run: as §1
# [12] = target: HSF1 (Homo sapiens, UniProt Q00613 1-529); settings: protein: recombinant; tags: N-terminal GST; chain copies: 3; dsDNA, one strand shown
# Sequence of HSF1 (Q00613 whole entry): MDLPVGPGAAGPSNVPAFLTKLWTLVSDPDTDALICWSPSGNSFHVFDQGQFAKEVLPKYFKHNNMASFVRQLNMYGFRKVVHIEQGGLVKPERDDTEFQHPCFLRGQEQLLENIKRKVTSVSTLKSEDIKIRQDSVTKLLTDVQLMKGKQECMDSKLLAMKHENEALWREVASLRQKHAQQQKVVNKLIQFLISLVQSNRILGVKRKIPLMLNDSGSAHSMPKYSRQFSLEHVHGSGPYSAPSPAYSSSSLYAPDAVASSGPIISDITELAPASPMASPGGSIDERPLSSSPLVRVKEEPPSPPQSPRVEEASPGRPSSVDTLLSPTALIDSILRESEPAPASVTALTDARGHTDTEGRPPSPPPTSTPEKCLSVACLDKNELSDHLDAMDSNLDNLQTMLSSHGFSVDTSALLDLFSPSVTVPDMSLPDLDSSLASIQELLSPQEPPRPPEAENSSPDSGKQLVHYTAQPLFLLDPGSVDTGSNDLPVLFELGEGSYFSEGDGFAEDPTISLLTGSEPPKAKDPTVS
# How it was run: as §1
# [13] = target: T8, SPIC (Homo sapiens, UniProt Q8N5J4 1-248); settings: protein: recombinant; tags: N-terminal GST; dsDNA, one strand shown
# T8 sequence: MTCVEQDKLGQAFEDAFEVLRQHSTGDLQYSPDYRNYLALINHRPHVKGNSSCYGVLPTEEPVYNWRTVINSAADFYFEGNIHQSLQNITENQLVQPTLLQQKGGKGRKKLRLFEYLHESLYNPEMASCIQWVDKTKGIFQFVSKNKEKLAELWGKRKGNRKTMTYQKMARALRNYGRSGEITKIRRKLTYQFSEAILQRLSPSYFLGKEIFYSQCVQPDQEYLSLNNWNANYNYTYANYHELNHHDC
# How it was run: as §1
# [14] = target: ELF4 (Homo sapiens, UniProt Q99607 1-663); settings: protein: recombinant; tags: N-terminal GST; dsDNA, one strand shown
# Sequence of ELF4 (Q99607 whole entry): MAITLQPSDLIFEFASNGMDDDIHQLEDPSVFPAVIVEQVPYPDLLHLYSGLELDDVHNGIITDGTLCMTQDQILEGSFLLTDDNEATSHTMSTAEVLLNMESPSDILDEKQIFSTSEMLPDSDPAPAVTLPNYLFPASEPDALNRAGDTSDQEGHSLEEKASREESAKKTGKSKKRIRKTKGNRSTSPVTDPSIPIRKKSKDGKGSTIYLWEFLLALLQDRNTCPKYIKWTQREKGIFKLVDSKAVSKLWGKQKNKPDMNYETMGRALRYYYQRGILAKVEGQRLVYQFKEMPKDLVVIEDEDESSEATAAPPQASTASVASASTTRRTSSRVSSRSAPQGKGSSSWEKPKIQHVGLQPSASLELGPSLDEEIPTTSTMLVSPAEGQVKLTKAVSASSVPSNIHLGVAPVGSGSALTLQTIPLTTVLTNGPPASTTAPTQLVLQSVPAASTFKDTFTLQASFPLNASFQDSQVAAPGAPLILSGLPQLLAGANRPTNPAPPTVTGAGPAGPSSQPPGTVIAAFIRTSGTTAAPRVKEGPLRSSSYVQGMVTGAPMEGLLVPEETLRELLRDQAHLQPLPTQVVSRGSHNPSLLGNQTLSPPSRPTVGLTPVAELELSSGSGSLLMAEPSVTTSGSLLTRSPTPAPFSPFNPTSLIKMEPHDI
# How it was run: as §1
# [15] = target: T9, ELK4 (Homo sapiens, UniProt P28324-2 1-405); settings: protein: recombinant; tags: N-terminal GST; dsDNA, one strand shown
# T9 sequence: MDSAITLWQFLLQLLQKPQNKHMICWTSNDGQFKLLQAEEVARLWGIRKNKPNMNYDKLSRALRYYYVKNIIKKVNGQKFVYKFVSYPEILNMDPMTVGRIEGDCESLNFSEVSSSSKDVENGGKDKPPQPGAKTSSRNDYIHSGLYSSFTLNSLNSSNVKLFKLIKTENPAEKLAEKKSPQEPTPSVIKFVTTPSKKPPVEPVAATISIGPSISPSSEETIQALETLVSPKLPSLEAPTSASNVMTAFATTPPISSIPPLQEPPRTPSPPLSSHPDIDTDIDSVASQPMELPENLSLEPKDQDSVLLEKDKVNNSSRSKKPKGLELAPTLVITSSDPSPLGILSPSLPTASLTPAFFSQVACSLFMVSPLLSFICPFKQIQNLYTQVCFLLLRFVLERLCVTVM
# How it was run: as §1
# [16] = target: T10, ETV2 (Homo sapiens, UniProt O00321 1-342); settings: protein: recombinant; tags: N-terminal GST; dsDNA, one strand shown
# T10 sequence: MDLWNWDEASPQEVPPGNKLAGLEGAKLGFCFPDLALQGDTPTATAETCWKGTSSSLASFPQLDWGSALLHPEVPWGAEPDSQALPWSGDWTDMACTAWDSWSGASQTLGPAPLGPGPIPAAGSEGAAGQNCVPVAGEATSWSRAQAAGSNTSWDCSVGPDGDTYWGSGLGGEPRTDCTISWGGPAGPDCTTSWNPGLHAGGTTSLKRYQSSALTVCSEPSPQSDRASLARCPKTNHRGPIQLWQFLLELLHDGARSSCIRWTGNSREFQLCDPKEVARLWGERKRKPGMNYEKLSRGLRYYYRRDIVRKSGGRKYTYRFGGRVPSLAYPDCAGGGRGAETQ
# How it was run: as §1
# [17] = target: CRX (Homo sapiens, UniProt O43186 1-299); settings: protein: recombinant; tags: N-terminal GST; dsDNA, one strand shown
# Sequence of CRX (O43186 whole entry): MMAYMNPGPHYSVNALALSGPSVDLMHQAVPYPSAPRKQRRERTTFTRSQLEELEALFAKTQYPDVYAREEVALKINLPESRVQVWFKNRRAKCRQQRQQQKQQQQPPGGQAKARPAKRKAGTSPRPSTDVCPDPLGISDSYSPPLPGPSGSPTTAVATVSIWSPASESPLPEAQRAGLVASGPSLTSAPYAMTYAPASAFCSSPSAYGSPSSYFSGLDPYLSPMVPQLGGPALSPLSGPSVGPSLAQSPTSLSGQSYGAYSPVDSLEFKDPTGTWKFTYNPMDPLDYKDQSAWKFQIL
# How it was run: as §1
# [18] = target: ETV1 (Homo sapiens, UniProt P50549 1-477); settings: protein: recombinant; tags: N-terminal GST; dsDNA, one strand shown
# Sequence of ETV1 (P50549 whole entry): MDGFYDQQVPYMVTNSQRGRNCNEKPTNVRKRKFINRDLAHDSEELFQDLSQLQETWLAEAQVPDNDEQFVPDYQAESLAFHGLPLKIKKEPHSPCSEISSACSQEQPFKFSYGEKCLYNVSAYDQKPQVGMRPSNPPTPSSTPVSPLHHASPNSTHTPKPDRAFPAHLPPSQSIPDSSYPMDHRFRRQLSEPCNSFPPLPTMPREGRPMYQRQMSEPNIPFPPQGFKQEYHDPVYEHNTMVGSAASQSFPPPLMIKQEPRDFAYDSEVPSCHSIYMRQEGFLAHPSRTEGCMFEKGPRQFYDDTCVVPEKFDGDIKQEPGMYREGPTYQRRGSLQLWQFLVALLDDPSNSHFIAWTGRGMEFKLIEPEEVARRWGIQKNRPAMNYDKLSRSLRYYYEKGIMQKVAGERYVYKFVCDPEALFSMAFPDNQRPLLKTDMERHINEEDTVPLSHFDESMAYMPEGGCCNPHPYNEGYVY
# How it was run: as §1
sequence,measurement,setting,value
GTCTAA,binding signal,[1],"1.05 fold enrichment (6-mer frequency, TF over GST control)"
same,binding signal,[2],"1.03 fold enrichment (6-mer frequency, TF over GST control)"
same,binding signal,[3],"1.14 fold enrichment (6-mer frequency, TF over GST control)"
same,binding signal,[4],"1.09 fold enrichment (6-mer frequency, TF over GST control)"
same,binding signal,[5],"1.09 fold enrichment (6-mer frequency, TF over GST control)"
same,binding signal,[6],"1.02 fold enrichment (6-mer frequency, TF over GST control)"
same,binding signal,[7],"1.08 fold enrichment (6-mer frequency, TF over GST control)"
same,binding signal,[8],"1.09 fold enrichment (6-mer frequency, TF over GST control)"
same,binding signal,[9],"1.12 fold enrichment (6-mer frequency, TF over GST control)"
same,binding signal,[10],"1.03 fold enrichment (6-mer frequency, TF over GST control)"
same,binding signal,[11],"1.01 fold enrichment (6-mer frequency, TF over GST control)"
same,binding signal,[12],"1.03 fold enrichment (6-mer frequency, TF over GST control)"
same,binding signal,[13],"1.11 fold enrichment (6-mer frequency, TF over GST control)"
same,binding signal,[14],"1.13 fold enrichment (6-mer frequency, TF over GST control)"
same,binding signal,[15],"1.14 fold enrichment (6-mer frequency, TF over GST control)"
same,binding signal,[16],"1.06 fold enrichment (6-mer frequency, TF over GST control)"
same,binding signal,[17],"1.33 fold enrichment (6-mer frequency, TF over GST control)"
same,binding signal,[18],"1.11 fold enrichment (6-mer frequency, TF over GST control)"
